Bioassay records (PubChem BioAssay)
This is a sample that favours compounds with a hit; in the whole collection about 12% have one here.
JMJD2A Tudor inh = JMJD2A Tudor domain (human) inhibition; AlphaScreen JMJD2A-Tudor / H3K4me3 peptide binding; Potency, µM (highest dose often 114 µM), inactives show at the top dose activity change, negative = inhibition, hits mostly inhibitors; 390,000 compounds, 4.4% hits; O75164; also: % is scaled to controls: 0 for no effect and ±100 for the full control effect; nearly all actives have a fitted effect of over 50% in size
BAZ2B block = blocks human BAZ2B. AlphaScreen BAZ2B-H3K14Ac peptide displacement. 360,000 compounds, 4.4% hits. Potency, µM (top dose mostly 114 µM), for inactives: at the highest dose activity change, negative = inhibition, actives largely listed as inhibitors; also: % is scaled to controls: 0 for no effect and ±100 for the full control effect; nearly all actives have a fitted effect of over 60% in size
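BAZ2B 50 nM plus b-H3(5-23)K14Ac 50 nM, PBS pH 7.4/0.01% Tween-20, 30 min RT; compound added (max 110 uM), 30 min RT; streptavidin donor/Ni-chelate acceptor beads 10 ug/mL final, 20 min dark; AlphaScreen read.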
Sfp PPTase inh = inhibitors of Bacillus subtilis Sfp phosphopantetheinyl transferase | Biochemical Sfp PPTase activity, qHTS | Potency, µM, inactives show largest response in the series, negative = inhibition, actives largely listed as inhibitors | 310,000 compounds, 3.5% hits | AID 1490;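 also: the enzyme is Sfp with the accession as filed and its product quenches rhodamine fluorescence; 0% = enzyme reaction without inhibitor and -100% = no enzyme wells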
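Sfp 15 nM + cpd, 15 min RT; start w/ rhodamine-CoA 5 uM, BHQ-2-YbbR 12.5 uM (final); 50 mM Hepes pH 7.6, 10 mM MgCl2, 0.01% NP-40, 0.01% BSA; read 525/598 nm at 0 and 30 min.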
HP1b binding inh = inhibitors of HP1-beta chromodomain binding to methylated histone tails. AID 540317. AlphaScreen HP1-beta / biotin-H3K9me3 peptide binding. Potency, µM (doses to about 114 µM), inactives show top-dose activity change, negative = inhibition, usual class: inhibitors. 390,000 compounds, 0.56% hits; also: nearly all actives have a fitted effect of over 70% in size
Target sequence (P83916 whole entry, looked up): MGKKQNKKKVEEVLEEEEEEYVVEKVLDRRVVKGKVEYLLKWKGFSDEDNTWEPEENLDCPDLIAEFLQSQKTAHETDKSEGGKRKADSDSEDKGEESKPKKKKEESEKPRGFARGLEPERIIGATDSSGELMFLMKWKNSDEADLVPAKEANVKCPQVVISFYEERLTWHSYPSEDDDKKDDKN
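HP1-beta protein (50 nM final) preincubated 30 min at room temperature with biotinylated H3(1-18)K9me3 peptide (50 nM) in PBS pH 7.4, 0.01% Tween-20, then compound added for 30 min. AlphaScreen streptavidin donor/nickel chelate acceptor beads (10 ug/mL final), 30 min dark, luminescence read.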
L3MBTL1 inh = blocks human L3MBTL1; Q9Y468; AlphaScreen L3MBTL1–H3K9me1 peptide binding; Potency, µM (doses to about 57.1 µM), inactives show top-dose activity, negative = inhibition, actives largely listed as inhibitors; 230,000 compounds, 0.66% hits; also: % is scaled to controls: 0 for no effect and ±100 for the full control effect; nearly all actives have a fitted effect of over 60% in size
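L3MBTL1 (50 nM) pre-complexed 30 min with biotinylated H3(1-15)K9me1 peptide (75 nM), then compounds added for 30 min at room temperature; AlphaScreen streptavidin donor/nickel chelate acceptor beads (10 ug/mL final) read after 30 min dark incubation.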
G9a block = G9a (human) methyltransferase inhibition; Q96KQ7; G9a H3K9 monomethylation, AlphaScreen, 2 h; Potency, µM (top dose mostly 102 µM), for inactives: top-dose activity, negative = inhibition, most hits filed as inhibitors; 350,000 compounds, 8.8% hits; AID 504332; also: % is scaled to controls: 0 for no effect and ±100 for the full control effect; nearly all actives have a fitted effect of over 75% in size
Target sequence (Q96KQ7 913-1193 limits assumed): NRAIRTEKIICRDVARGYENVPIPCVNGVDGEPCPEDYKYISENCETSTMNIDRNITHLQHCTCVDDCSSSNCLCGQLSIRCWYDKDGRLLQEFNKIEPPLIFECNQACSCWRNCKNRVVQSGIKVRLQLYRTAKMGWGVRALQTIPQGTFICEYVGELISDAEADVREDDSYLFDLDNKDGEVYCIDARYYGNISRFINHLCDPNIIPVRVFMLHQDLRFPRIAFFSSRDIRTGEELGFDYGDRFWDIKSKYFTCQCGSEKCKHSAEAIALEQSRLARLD
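G9a (20 nM) was preincubated 15 min with compound, then reacted 2 h at room temperature with 500 nM biotin-H3K9 peptide and 20 µM SAM. Monomethyl-H3K9 detected by AlphaScreen using anti-H3K9me1 antibody.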
The depositor's hits bear a star; [ ] = another dose, or the depositor's remark. Calls follow the shape of the dose curve; as a rule, active = well fitted curve in the direction sought with a large enough effect; inconclusive = small, poorly fitted or top-dose-only effect, or another doubt; inactive = no such curve, though single readings can be large; an effect the other way counts as inactive or inconclusive. Potency is read from the fitted curve at half-maximal effect.

For Nc1ccc(NC2C[C@@H](C(=O)O)NC2=O)cc1 (stereo not given in full) the results were JMJD2A Tudor inh -15%, BAZ2B block -22%, Sfp PPTase inh 15%, HP1b binding inh 35%, L3MBTL1 inh 4% and G9a block 50µM*.
For COc1ccc(/C(O)=C2/C(=O)C(=O)N(Cc3ccco3)C2c2cccs2)cc1 (stereo not given) the results were JMJD2A Tudor inh -20%, BAZ2B block inconclusive, Sfp PPTase inh 10µM*, HP1b binding inh 29%, L3MBTL1 inh 8% and G9a block 10%[59 µM].
CC(C)Sc1nc2c(c(=O)n(C)c(=O)n2C)n1C was read as JMJD2A Tudor inh -1%, BAZ2B block -5%, Sfp PPTase inh 1%, HP1b binding inh 21%, L3MBTL1 inh -6% and G9a block 0%.
`CSc1ncccc1C(=O)Nc1ccc(OC(F)(F)F)cc1` gave JMJD2A Tudor inh 11µM*, BAZ2B block 0%, Sfp PPTase inh 12%, HP1b binding inh 20%, L3MBTL1 inh 9% and G9a block 13%.
Screening CCc1nnc(NC(=O)CSc2nccn2Cc2ccc(F)cc2)s1 returned JMJD2A Tudor inh -29%, BAZ2B block 15%, HP1b binding inh 43%[57 µM] and G9a block 13%[59 µM].
`N#Cc1c(N)[nH]c(=S)c(C#N)c1-c1ccccc1` gave JMJD2A Tudor inh inconclusive, Sfp PPTase inh 40µM*, HP1b binding inh -5%, L3MBTL1 inh 8% and G9a block 1.1µM*.
For C/C(=N\NC(=O)c1cccc(S(=O)(=O)N2CCOCC2)c1)c1ccc(C#N)cc1 the results were JMJD2A Tudor inh -15%, BAZ2B block inconclusive, Sfp PPTase inh 3%, HP1b binding inh 14% and G9a block 40µM*.
`CCCCC/C=C\C=C\C(O)CCCCCCCC(=O)O` (stereo not given) gave Sfp PPTase inh -2%.
Screening CCOC(=O)CSc1nc2c(c(=O)[nH]c(=O)n2C)n1C/C=C(/C)Cl returned JMJD2A Tudor inh -18%, BAZ2B block 6%, Sfp PPTase inh 50µM*, HP1b binding inh -26%, L3MBTL1 inh 4% and G9a block 14µM*.
Screening Cc1ccc(-n2cc3c(c2-c2ccccc2Br)c(=O)n(C)c(=O)n3C)cc1N returned JMJD2A Tudor inh inconclusive, BAZ2B block 50µM*, HP1b binding inh -7% and G9a block inconclusive.
For COc1cc(C2NC(=O)c3c(sc4c3CCN(C)C4)N2)ccc1OC(=O)c1ccccc1 (stereo not given) the results were JMJD2A Tudor inh -34%, BAZ2B block -25%, HP1b binding inh -4% and G9a block 10µM*.
`COc1ccccc1C(=O)NN(C)C1=NS(=O)(=O)c2ccccc21` gave JMJD2A Tudor inh 5%, BAZ2B block 13%, Sfp PPTase inh 11%, HP1b binding inh 26% and G9a block 14%.
For COC(=O)c1sccc1N(C)S(C)(=O)=O the results were JMJD2A Tudor inh -3%, BAZ2B block -18%, Sfp PPTase inh 7%, HP1b binding inh 21%, L3MBTL1 inh -5% and G9a block 2%[59 µM].
O=[N+]([O-])c1ccccc1/C=C/CN1CCN(Cc2ccc3c(c2)OCO3)CC1 was read as JMJD2A Tudor inh 22µM*, BAZ2B block inconclusive, Sfp PPTase inh -12%, HP1b binding inh inconclusive and L3MBTL1 inh 5%.
CC(C)NC1=C(Cl)C(=O)c2ccccc2C1=O was read as JMJD2A Tudor inh 40µM*, BAZ2B block 25µM*, Sfp PPTase inh 0%, HP1b binding inh 16µM* and G9a block 20µM*.
For Cc1ccc(C(C)NC(=O)CSc2ccc(S(=O)(=O)N3CCOCC3)cn2)cc1C (stereo not given) the results were JMJD2A Tudor inh -4%, BAZ2B block 9%, HP1b binding inh 28%, L3MBTL1 inh -2% and G9a block inconclusive.
Screening CC(C)OCCCNC1=C(Cl)C(=O)c2ccccc2C1=O returned JMJD2A Tudor inh 40µM*, BAZ2B block 10µM*, Sfp PPTase inh inconclusive, HP1b binding inh 35µM* and L3MBTL1 inh -45%.
For COc1ccccc1N1CCN(C(c2cccs2)C(C)NC(=O)c2ccco2)CC1 (stereo not given) the results were JMJD2A Tudor inh -31%, BAZ2B block -38%, Sfp PPTase inh 5%, HP1b binding inh 8%, L3MBTL1 inh -10% and G9a block -42%.
O=C1N=C(N2CCOCC2)S/C1=C/c1ccc(-c2ccccc2Cl)o1 was read as JMJD2A Tudor inh -19%, BAZ2B block 12%, Sfp PPTase inh -2%, HP1b binding inh 13%, L3MBTL1 inh 4% and G9a block -14%[59 µM].
COc1ccc2c(=O)c3c(=O)n(Cc4ccco4)c(-c4ccco4)nc3oc2c1 was read as JMJD2A Tudor inh inconclusive, BAZ2B block inconclusive, Sfp PPTase inh inconclusive, HP1b binding inh 0% and G9a block 18µM*.
`C#CCOCCOCCOCCNc1nc(N2CCOCC2)nc(N2CCN(C(=O)[C@H](Cc3ccc(O)cc3)n3cc([C@@H](N)CC(C)C)nn3)CC2)n1` gave JMJD2A Tudor inh -15%, BAZ2B block -24%, Sfp PPTase inh 10%, HP1b binding inh 22%, L3MBTL1 inh 1% and G9a block inconclusive.
Screening COc1ccc(CCN2CC(C(=O)Nc3cc(S(C)(=O)=O)ccc3Cl)CC2=O)cc1OC (stereo not given) returned JMJD2A Tudor inh -11%, BAZ2B block -7%, HP1b binding inh 9%, L3MBTL1 inh -2% and G9a block 7%.
Nc1n[nH]c(C2CC2)c1N=Nc1ccc(Cl)c(Cl)c1 was read as JMJD2A Tudor inh inconclusive, BAZ2B block 15%, Sfp PPTase inh -8%, HP1b binding inh inconclusive, L3MBTL1 inh inconclusive and G9a block 36%[59 µM].
`Cc1csc(NC(=O)C2CCCC2)n1` gave JMJD2A Tudor inh -16%, BAZ2B block 0%, Sfp PPTase inh 79µM*, HP1b binding inh 48% and G9a block 40µM*.
`COc1ccc(NC(=O)NCCc2c[nH]c3ccccc23)c(OC)c1` gave JMJD2A Tudor inh -24%, BAZ2B block inconclusive, Sfp PPTase inh 8%, HP1b binding inh 3% and G9a block -19%.
Screening CSc1cc2c(s1)c1cnn(Cc3cccc(O)c3)c(=O)c1n2C returned JMJD2A Tudor inh -31%.
Screening COc1ccc(-c2nc3cnc(N4CCOCC4)nc3n(C)c2=O)cc1 returned Sfp PPTase inh 7% and G9a block -4%[0.501 µM].
